Records with an inconclusive call do not appear. Active and inactive are the calls of the source. The call rests on the fitted dose curve; in most records, active means well fitted cell-killing curve with a large enough effect; inconclusive means small, poorly fitted or top-dose-only effect, or effect the other way; inactive means no such curve, though single readings can be large or run the other way.
Assay: qHTS of pediatric cancer cell lines to identify multiple opportunities for drug repurposing: Confirmatory screen for RD cells (AID 1347124);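 further: cells exposed to compound for 48 h before viability readout; nearly all actives have a fitted effect of over 65% in size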
Conditions: RD rhabdomyosarcoma cell viability; series mostly up to 45.9 µM; activity change, negative = cytotoxic: at the top concentration
Description: Drug repurposing or repositioning has been offered as a strategy for drug development in oncology programs. This approach has special potential for childhood cancers and other rare or orphan diseases, where the expected return on new drug development has been a disincentive to pharmaceuticals.
In this project we exploit the poly-pharmacology of drugs to discover new indications via phenotypic screening of a panel of 19 well-characterized cell lines derived from solid tumors seen in children and adolescents. The goal is to identify approved drugs with previously unrecognized anticancer properties that has the potential to reveal new mechanisms and biological processes involved in carcinogenesis or drug resistance. We employed a titration-based paradigm (quantitative high-throughput screening or qHTS), where all compounds were tested at multiple concentrations for their effect on cell viability. Concentration-response curves (CRCs) were derived directly from the primary screen, and both potency and efficacy values were used to identify compounds with robust bioactivity profiles. We screened the NIH Chemical Genomics Center (NCGC) Pharmaceutical Collection (NPC) and Mechanism Interrogation Plate (MIPE) small molecule collections of approved and investigational compounds against these cell lines; and measured metabolically active cells after 48 hours of compound treatment as a proxy for cell viability.
Assay Submitter: Nathalia J. Martinez, National Center for Advancing Translational Sciences, National Institutes of Health, Rockville, MD, USA; email: natalia.martinez@nih.gov
[1] Shen, M et al. Quantitative high-throughput phenotypic screening of pediatric cancer cell lines identifies multiple opportunities for drug repurposing. Oncotarget 2017 Dec 19;9(4):4758-4772. PMID 29435139.
The cells were obtained from University of North Carolina (UNC), Pediatric Preclinical Testing Program (PPT), and Coriell Institute (CI).
qHTS cell viability assay:
Cells were assayed in growth media at a density of 500-1,000 cells/well. Five microliters of cells were dispensed into 1,536-well, white, solid-bottom, TC-treated plates (Greiner Bio One) using a multidrop dispenser and incubated at 37 degrees C, 5% CO2, under a humidified atmosphere for 5 hours. Twenty-three nanoliters of compounds and controls (neutral control DMSO or positive control bortezomib at final concentration of 2.3 µM) were subsequently transferred by Kalypsys pintool. For primary screens, the MIPE collection was tested at 11-point dilutions (final concentrations range from 0.78 nM to 46 µM) and the NPC collection at 8-point dilutions (final concentrations range from 0.59 nM to 46 µM). Compounds tested in follow-up screens were assayed at 11-point dilutions. Cells were incubated for 48 hours, followed by addition of 3 µL of CellTiter-Glo (Promega). After a 15 min incubation at room temperature, samples were analyzed for luminescence intensity using a ViewLux High-throughput CCD imager equipped with clear filters.
For `O=C(Nc1ccc([N+](=O)[O-])cc1Cl)c1cc(Cl)ccc1O`, the Potency was 4560 nM (active).
With `NC12CC3CC(CC(C3)C1)C2` the “activity change, negative = cytotoxic” value was 6.19% (inactive).
With `Clc1ccc(C(c2ccccc2Cl)C(Cl)Cl)cc1` (stereo unspecified) the “activity change, negative = cytotoxic” value was 4.11% (inactive).
With `CN(Cc1cnc2nc(N)nc(N)c2n1)c1ccc(C(=O)N[C@@H](CCC(=O)O)C(=O)O)cc1` the Potency was 82.7 nM (active).
With `CCC1(c2ccccc2)C(=O)NCNC1=O` the “activity change, negative = cytotoxic” value was 17.2% (inactive).
In the case of `CS(=O)(=O)CCNCc1ccc(-c2ccc3ncnc(Nc4ccc(OCc5cccc(F)c5)c(Cl)c4)c3c2)o1`, the “activity change, negative = cytotoxic” value is reported as -21.7% (inactive).
For `COC(=O)Nc1nc2ccc(C(=O)c3cccs3)cc2[nH]1`, the Potency was 233 nM (active).
For `COc1cc2c(c(OC)c1OC)-c1ccc(OC)c(=O)cc1[C@@H](NC(C)=O)CC2`, the Potency was 70.8 nM (active).
With `NC(=O)NO` the “activity change, negative = cytotoxic” value was 2.06% (inactive).
For `CC#C[C@]1(O)CC[C@H]2[C@@H]3CCC4=CC(=O)CCC4=C3[C@@H](c3ccc(N(C)C)cc3)C[C@@]21C`, the “activity change, negative = cytotoxic” value was -14% (inactive).
With `CC[C@@]1(O)C(=O)OCc2c1cc1n(c2=O)Cc2cc3c(CN(C)C)c(O)ccc3nc2-1` the Potency was 5850 nM (active).
In the case of `CC(C)NCC(O)c1ccc(O)c(O)c1` (stereo unspecified), the “activity change, negative = cytotoxic” value is reported as -9.55% (inactive).
With `CC(C)Cc1ccc(C(C)C(=O)O)cc1` (stereo unspecified) the Potency was 1310 nM (active).
In the case of `CC(CCc1ccc(O)cc1)NCCc1ccc(O)c(O)c1` (stereo unspecified), the “activity change, negative = cytotoxic” value is reported as 11.3% (inactive).
For `CN1CCN(CCCN2c3ccccc3Sc3ccc(Cl)cc32)CC1`, the Potency was 18500 nM (active).
In the case of `O=C1c2c(O)ccc(O)c2C(=O)c2c(NCCNCCO)ccc(NCCNCCO)c21`, the Potency is reported as 2610 nM (active).

From PubChem BioAssay (NCATS)
On the % scale 0 is the no-effect control and ±100 the full control effect; potency means the concentration at half of the fitted maximal effect.
